Compound activity from PubChem.
In the library only some 3% were active in any assay of this set; here they are far more common.
SENP7 block: SENP7 protease inhibitors, primary screen, biochemical, luminescence, uHTS; actives 1.5% (n = 330,000); inhibition, % at 5 µM; Sentrin-specific protease 7 (Homo sapiens), Q9BQF6; recombinant SENP7, Z-RLRGG-aminoluciferin luminescence, 40 min;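 active = inhibition above about 50% at the single test dose, limit read from the data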
Target sequence (Q9BQF6 706-1050 limits assumed): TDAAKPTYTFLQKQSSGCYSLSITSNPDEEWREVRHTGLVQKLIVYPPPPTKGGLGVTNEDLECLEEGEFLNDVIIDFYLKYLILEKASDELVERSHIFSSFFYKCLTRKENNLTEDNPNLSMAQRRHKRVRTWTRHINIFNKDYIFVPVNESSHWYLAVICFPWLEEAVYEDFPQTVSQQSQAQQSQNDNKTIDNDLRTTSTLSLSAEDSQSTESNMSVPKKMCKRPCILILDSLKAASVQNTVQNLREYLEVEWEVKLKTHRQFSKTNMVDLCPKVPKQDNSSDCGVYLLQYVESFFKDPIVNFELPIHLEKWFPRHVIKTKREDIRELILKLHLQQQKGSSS
SENP6 inh: SENP6 protease inhibitors, primary screen, biochemical, luminescence, uHTS. Recombinant SENP6 catalytic domain, aminoluciferin luminescence. inhibition, % at 10 µM. actives 1.8% (n = 330,000). AID 2599, 2010;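 active = inhibition above about 50% at the single tested dose, limit read from the data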
SENP8 block-1: SENP8 protease inhibitors, primary screen, biochemical, luminescence | purified SENP8, Z-RLRGG-aminoluciferin cleavage | actives 1.2% (n = 330,000) | inhibition, % at 10 µM | AID 2540, 2010; in the data active = inhibition above about 50%
Target sequence (Q96LD8 whole entry, looked up): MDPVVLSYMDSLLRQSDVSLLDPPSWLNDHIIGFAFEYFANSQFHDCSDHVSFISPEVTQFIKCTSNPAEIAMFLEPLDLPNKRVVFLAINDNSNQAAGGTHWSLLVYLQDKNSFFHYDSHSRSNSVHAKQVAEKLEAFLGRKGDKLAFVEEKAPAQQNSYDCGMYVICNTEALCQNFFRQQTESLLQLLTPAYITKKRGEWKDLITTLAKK
SENP8 block-2: human SENP8 protease inhibitors, primary screen, biochemical, fluorescence, Nedd8 protein substrate, uHTS; Sentrin-specific protease 8 (Homo sapiens), Q96LD8; recombinant SENP8; actives 0.64% (n = 360,000); inhibition, % at 20 µM; in the data active = inhibition mostly above about 40%, no sharp cut-off; inactive = mostly below about 27%
TRAIL sens C8: viability loss with TRAIL in NB7+C8 cells, primary screen, TRAIL sensitizer project, cell-based, ATPlite luminescence. inhibition (viability loss, TRAIL sensitization), % at 10 µM. actives 1% (n = 360,000);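 active = compounds causing at least 50% loss of cell viability in the single-dose screen, relative to plate controls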
PPC-1+TRAIL kill: compounds killing PPC-1 cancer cells with TRAIL present, primary screen, TRAIL potentiator project, ATPLite luminescence, uHTS | PPC-1 cells + TRAIL, ATPLite viability luminescence | cell killing (% activity), % at 4 µM or 5 µM | actives 0.41% (n = 220,000) | AID 1443, 2008;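 active = cell killing above 50% in the first pass at 4 µM, then a duplicate retest at 5 µM averaging 50% or more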
Each line names hits and unclear results; the compound was inactive in the other large screens.

CC(C)OC(=O)c1cc2ccccc2[nH]1	none
NC(=S)NN=C1c2cc(OCCN3CCOCC3)ccc2-c2ccc(OCCN3CCOCC3)cc21	TRAIL sens C8 84 (no result: PPC-1+TRAIL kill)
CC(=O)N(C)c1ccc(N=Nc2c(C)[nH]n(-c3ccccc3)c2=O)cc1	none (no result: PPC-1+TRAIL kill)
O=C(NCc1ccccc1Cl)c1cccc2c1C(=O)c1ccc(-c3ccc(OC(F)(F)F)cc3)cc1S2(=O)=O	TRAIL sens C8 54 (no result: PPC-1+TRAIL kill)
COCCCN1C(=O)C(=O)/C(=C(/O)c2ccc(S(=O)(=O)N3CCCCC3)cc2)C1c1ccc(O)c(OC)c1 (stereo not given)	none (no result: PPC-1+TRAIL kill)
O=C(Nc1cc(C(F)(F)F)cc(C(F)(F)F)c1)Nc1cnn(-c2ccc([N+](=O)[O-])cc2)c1C(F)(F)F	TRAIL sens C8 47
COc1ccc(-c2cc3ccccc3c(=O)o2)cc1	TRAIL sens C8 53 (no result: SENP7 block, SENP6 inh, SENP8 block-1, PPC-1+TRAIL kill)
CO[C@H]1O[C@H](C)[C@@H](O)C[C@H]1NC(=O)OCc1ccccc1	none (no result: PPC-1+TRAIL kill)
CC(=O)c1cccc2c1OC(C)C(=O)N2Cc1ccc(Cl)cc1 (stereo not given)	none (no result: SENP7 block, SENP6 inh, SENP8 block-1, PPC-1+TRAIL kill)
COc1cccc2c1C(=N)c1c(O)c3c(c(O)c1C2=O)CC(O)(C(C)=O)CC3OC1CC(N)C(O)C(C)O1 (stereo not given)	none (no result: SENP7 block, SENP6 inh, SENP8 block-1, PPC-1+TRAIL kill)
Nc1ncnc(N)c1N=Nc1ccccc1	TRAIL sens C8 65.9 (no result: PPC-1+TRAIL kill)
CCOc1ccc2nc3cc(NCc4ccc(OC)cc4)ccc3c(N)c2c1	SENP6 inh 51 (no result: PPC-1+TRAIL kill)
[O-]/[N+](=N\Nc1ccc(Cl)cc1)c1ccccc1	none (no result: SENP7 block, SENP6 inh, SENP8 block-1, PPC-1+TRAIL kill)
COc1ccc(N)cc1-n1cnnn1	none
CN(C)c1ccc(N=Nc2ccccc2C(=O)OCC(=O)N2CCCCCC2)cc1	SENP8 block-2 57, TRAIL sens C8 55
CN(C)C(=O)N1CCN(c2nc(-c3ccccc3)cs2)CC1	TRAIL sens C8 58 (no result: PPC-1+TRAIL kill)
CCOC(=O)c1cnc2c(-c3cccc(Br)c3)cnn2c1C	SENP7 block 55.3
CCC(C(=O)Nc1cccnc1Cl)c1ccccc1 (stereo not given)	none (no result: PPC-1+TRAIL kill)
Cc1ccc2c(c1)CCCO[C@]21O[C@H](CCO)C[C@H](O)[C@H]1O	none (no result: SENP7 block, SENP6 inh, SENP8 block-1, PPC-1+TRAIL kill)
CCOC(=O)N1CCC(Nc2c(OCC)c(=O)c2=O)CC1	PPC-1+TRAIL kill 52.2
Clc1nc2ccccc2cc1-c1nnn(-c2ccccc2)n1	none
Cc1ccc(Cl)cc1Nc1nc(-c2sc(NC(=O)c3cccc(Cl)c3)nc2C)cs1	SENP6 inh 66, SENP8 block-1 56 (no result: SENP8 block-2, TRAIL sens C8)
COc1cccc(NC(=O)c2nc(SC)ncc2Cl)c1	none (no result: PPC-1+TRAIL kill)
CN(C)c1ccc(N=Nc2nccs2)cc1	TRAIL sens C8 77.2 (no result: SENP7 block, SENP6 inh, SENP8 block-1, PPC-1+TRAIL kill)
O=C(C1=C[C@H](c2coc3ccccc3c2=O)C[C@H](OCCCCO)O1)N1CCN(Cc2ccc3c(c2)OCO3)CC1	none
Cc1nc(NC(=O)c2ccccc2)sc1-c1csc(Nc2ccc(Cl)cc2)n1	SENP6 inh 51 (no result: SENP8 block-2, TRAIL sens C8)
COc1ccc(-c2cnnc(N/N=C/c3ccc(O)c(OC)c3)n2)cc1	TRAIL sens C8 59
O=C(COc1ccccc1F)N/N=C1\CCCc2ccccc21	SENP6 inh 56.8
Nc1nn(-c2ccccc2)c(N)c1N=Nc1ccccc1F	none
COc1cc(NC(=O)CSCC(=O)Nc2cc(OC)cc(OC)c2)cc(OC)c1	none (no result: SENP8 block-2, TRAIL sens C8)
O=S(=O)(Nc1cccc2ccccc12)c1cccs1	none (no result: PPC-1+TRAIL kill)
COc1ccc(NC(=O)c2cccc(N3C(=O)c4ccc(C(=O)Nc5ccc(OC)c(O)c5)cc4C3=O)c2)cc1O	TRAIL sens C8 58 (no result: PPC-1+TRAIL kill)
CCOCc1nc(N)nc(N)c1-c1cccc(Cl)c1	TRAIL sens C8 56.4 (no result: SENP7 block, SENP6 inh, SENP8 block-1, PPC-1+TRAIL kill)
CC1CC(=O)c2c(cc3c(-c4c(O)cc(O)c5c(O)c6c(cc45)OC(C)CC6=O)c(O)cc(O)c3c2O)O1 (stereo not given)	SENP8 block-2 71.2, TRAIL sens C8 87.8
Cc1nnc(SCC(=O)Nc2sc3c(c2C(=O)c2ccccc2)CCCC3)s1	none
c1ccc(OCCNc2ccn3nc(-c4cccs4)cc3n2)cc1	none (no result: SENP7 block, SENP6 inh, SENP8 block-1, PPC-1+TRAIL kill)
CCCN1C(=O)/C(=C\C=C2/C=CN(CC)c3ccccc32)SC1=S	SENP8 block-2 55
O=C(CC(Nc1ccccc1)C(=O)O)c1ccccc1 (stereo not given)	SENP6 inh 79, SENP8 block-1 54
Cc1cccc(C)c1NC(=O)CSc1nnc(-c2ccco2)c(-c2ccco2)n1	SENP8 block-2 60
COc1ccc(C(=O)O/N=C(\N)c2ccncc2)cc1OC	none
Cc1ccc(S(=O)(=O)N2CCN(C)CC2c2ccccc2)cc1 (stereo not given)	none (no result: PPC-1+TRAIL kill)
CC(C)CC(=O)Nc1nc2c(c(=O)[nH]1)CCCC2	TRAIL sens C8 62
Cc1ccccc1OCC(=O)NCCCNC(=O)c1ccco1	none (no result: PPC-1+TRAIL kill)
Nc1ccc2c(c1)N=[N+]([O-])c1cc(N)ccc1C2	none
C(=Cc1c[nH]c2ccccc12)c1nccc2ccccc12	TRAIL sens C8 72.7 (no result: SENP7 block, SENP6 inh, SENP8 block-1, PPC-1+TRAIL kill)
Cc1ccnc(NC(=O)c2cccc(OC(F)F)c2)n1	none (no result: PPC-1+TRAIL kill)
COc1ccc2c(c1)N(C)/C(=C/c1cccc[n+]1C)S2	none (no result: PPC-1+TRAIL kill)
Cc1ccc(/C(N)=N/OC(=O)c2cccc(Cn3cc(C(F)(F)F)ccc3=O)c2)cc1	TRAIL sens C8 81
O=C(Nc1ccc(NC(=O)c2ccccc2F)cn1)c1ccco1	TRAIL sens C8 54 (no result: PPC-1+TRAIL kill)
COc1ccc(/C=C(\C#N)c2nc3ccccc3[nH]2)cc1O	SENP6 inh 57, TRAIL sens C8 52 (no result: PPC-1+TRAIL kill)
C#CCOCCOCCOCCNc1nc(N2CCN(C(=O)CCCCCCCCCCNC(=O)[C@H](CCCCN)n3cc(C[C@@H](C)CC)nn3)CC2)nc(N2CCN(C(=O)CCCCCCCCCCNC(=O)[C@@H]([C@H](C)O)n3cc(C)nn3)CC2)n1	TRAIL sens C8 96 (no result: PPC-1+TRAIL kill)
Oc1ccc(C=Nc2ccc3ncccc3c2)c(O)c1	SENP6 inh 84, SENP8 block-1 89 (no result: SENP8 block-2, TRAIL sens C8)
N#CC1=C2SCN(Cc3ccco3)CN2C(=O)CC1c1c(F)cccc1Cl (stereo not given)	SENP8 block-2 36
COc1ccc(-c2ccc(-c3nnn(CC(=O)N4CCOCC4)n3)cc2)cc1	TRAIL sens C8 52.2
Cc1cccn2c(=O)c3cc(C(=O)NCCc4ccccc4)c(=N)n(Cc4ccco4)c3nc12	TRAIL sens C8 60.1 (no result: PPC-1+TRAIL kill)
CC(C)(C)NC(=O)NC(=O)COC(=O)c1cc[n+]([O-])cc1	none
COc1cc(OC)c2c(c1)C(=O)c1cc(OC)cc(OC)c1C2=O	SENP8 block-2 57.4
COc1cccc(N=Nc2ccc(O)c3ncccc23)c1	SENP7 block 62.5, SENP6 inh 76.8, SENP8 block-1 73.3 (no result: PPC-1+TRAIL kill)
O=C(Oc1ccc[nH]c1=O)c1ccc(F)cc1	none (no result: SENP7 block, SENP6 inh, SENP8 block-1, PPC-1+TRAIL kill)
NC(=O)c1sc2nc(-c3ccccc3)ccc2c1N	none (no result: PPC-1+TRAIL kill)
